# According to PubChem BioAssay (EPA / NIEHS):
# Records with an inconclusive call do not appear. The source made the active and inactive calls. The calls were made as follows: active = hit-call score of the fitted dose curve at least 0.9, where 1 is the maximum; inconclusive = response in the unintended direction; inactive = score below 0.9.
# What was measured:
# [1] = ACEA_AR_agonist_AUC_viability: ACEA Biosciences xCELLigence Real-Time Cell Analysis on Androgen Receptor Agonism for Viability (AID 2283775);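 as to AC50: viability read 80 hours after compound addition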
# Method in brief: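 Read-out is area under the impedance curve at 80 h post-dose in 22Rv1 cells, with DMSO as baseline and signal loss taken as reduced viability. Compounds ran in duplicate from 100 uM final.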
# [2] = target: Luciferin 4-monooxygenase (Photinus pyralis) (UniProt P08659); test: CCTE_Simmons_QuantiLum_inhib_2: CCTE's Firefly Luciferase Inhibition Assay, Simmons Lab (AID 2283767);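 as to AC50: potency for inhibitors that lower luciferase luminescence relative to DMSO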
# Method in brief: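 Recombinant firefly luciferase (5 ng/well, 200 mM potassium phosphate with 1 mg/ml BSA) was exposed to 8 concentrations from 5 nM to 87.5 uM (final, 0.5% DMSO) for 30 min at 37C in the dark. Loss of luminescence versus DMSO was read after injecting D-luciferin/ATP-analogue reagent.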
# [3] = ACEA_AR_antagonist_AUC_viability: ACEA Biosciences xCELLigence Real-Time Cell Analysis on Androgen Receptor Antagonism for Viability (AID 2283776);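 also: 22Rv1 human prostate cancer cells growing on impedance electrode plates; area under impedance growth curve at 80 h after dosing as viability; hits lower the growth signal relative to DMSO meaning cytotoxicity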
# Method in brief: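 Viability endpoint from label-free cell-index monitoring: 22Rv1 cultures treated with an eight-point 1:4 dilution series starting at 100 uM final, AUC at 80 h fitted against DMSO.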
# Sequence of Luciferin 4-monooxygenase (Photinus pyralis) (P08659 whole entry, looked up): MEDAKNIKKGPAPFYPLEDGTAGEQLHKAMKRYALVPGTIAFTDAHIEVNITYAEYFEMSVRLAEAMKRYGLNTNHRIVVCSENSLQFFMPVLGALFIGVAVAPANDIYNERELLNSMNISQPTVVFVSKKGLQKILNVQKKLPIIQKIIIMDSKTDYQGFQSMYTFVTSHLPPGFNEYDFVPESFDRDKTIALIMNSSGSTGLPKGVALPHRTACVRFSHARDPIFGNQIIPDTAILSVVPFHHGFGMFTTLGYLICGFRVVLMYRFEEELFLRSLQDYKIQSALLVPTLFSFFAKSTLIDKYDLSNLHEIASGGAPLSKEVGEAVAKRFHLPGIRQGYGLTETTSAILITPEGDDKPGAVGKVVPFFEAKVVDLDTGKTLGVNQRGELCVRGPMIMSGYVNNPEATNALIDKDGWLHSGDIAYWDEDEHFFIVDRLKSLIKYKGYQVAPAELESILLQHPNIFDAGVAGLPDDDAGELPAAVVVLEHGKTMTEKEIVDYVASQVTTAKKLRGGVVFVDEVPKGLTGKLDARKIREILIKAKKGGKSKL
structure (smiles),measurement,setting,value
CCCCNS(=O)(=O)c1ccc(C)cc1,outcome,[1],inactive
CC1=CC=C(C(C)C)CC1,outcome,[1],inactive
CC12CCC(CC1)C(C)(C)O2,outcome,[1],inactive
CCCCC1C(=O)N(c2ccccc2)N(c2ccccc2)C1=O,outcome,[2],inactive
COc1ccc(-c2coc3cc(O)cc(O)c3c2=O)cc1,AC50,[2],9.08 µM (active)
same,outcome,[1],inactive
same,AC50,[3],0.86 µM (active)
O=S(=O)(O)c1ccc(N=Nc2c(O)ccc3ccccc23)cc1,AC50,[2],24.3 µM (active)
same,outcome,[1],inactive
same,outcome,[3],inactive
CC(CCC(=O)O)(c1ccc(O)cc1)c1ccc(O)cc1,outcome,[2],inactive
same,AC50,[3],1.24 µM (active)
O=C(O)c1cc(O)c2ccccc2c1O,AC50,[2],39.9 µM (active)
same,outcome,[1],inactive
same,outcome,[3],inactive
O=C(O)CCC(=O)O,outcome,[1],inactive
CC(C)COC(=O)CC(C(=O)OCC(C)C)S(=O)(=O)O (stereo unspecified),outcome,[1],inactive
COC(=O)c1ccccc1C,outcome,[2],inactive
same,outcome,[3],inactive
CCc1occc(=O)c1O,outcome,[2],inactive
same,outcome,[1],inactive
same,outcome,[3],inactive
CN(C)c1ccc2nc3ccc(=[N+](C)C)cc-3sc2c1,AC50,[2],0.676 µM (active)
same,AC50,[1],20.4 µM (active)
same,AC50,[3],9.9 µM (active)
O=C(Oc1ccccc1)c1ccccc1O,outcome,[1],inactive
O=c1c(O)c(-c2ccc(O)cc2O)oc2cc(O)cc(O)c12,AC50,[2],68.3 µM (active)
CC1=NN(c2ccc(S(=O)(=O)O)cc2)C(=O)C1N=Nc1ccccc1 (stereo unspecified),outcome,[2],inactive
same,outcome,[1],inactive
same,outcome,[3],inactive
CCCCCCCCCCCCc1ccc(O)cc1,outcome,[2],inactive
same,AC50,[1],16.6 µM (active)
same,AC50,[3],16.6 µM (active)
CC(C)(c1ccccc1)c1ccc(Nc2ccc(C(C)(C)c3ccccc3)cc2)cc1,AC50,[2],53.8 µM (active)
same,outcome,[1],inactive
same,AC50,[3],11.4 µM (active)
